eIF4H inh – inhibitors of RNA binding by human eIF4H. eIF4H fluorescence polarization binding assay. inhibition, % at 35 µM. actives 0.94% (n = 290,000). AID 2012;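 note: calls also rest on retests at 20 µM and on dose response follow-up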
PHOSPHO1 inh – blocks human PHOSPHO1 phosphatase activity; Q8TCT1; actives 1.1% (n = 290,000); recombinant PHOSPHO1, absorbance phosphatase assay; inhibition, % at 13.3 µM; AID 1565; in the data active = inhibition above about 60%
PABP polyA inh – blocks human PABP binding to poly(A) RNA; fluorescence polarization; calls only at 35 µM; actives 1% (n = 290,000); AID 2014;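 note: calls also rest on retests at 20 µM and on dose response follow-up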
A3A deaminase – human APOBEC3A DNA deaminase inhibition; P31941; recombinant A3A, FAM/TAMRA ssDNA deamination fluorescence; inhibition, % at 20 µM; actives 0.41% (n = 330,000); AID 493011;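 active = at least 40% inhibition at 20 µM here, with at most 30% in a related deaminase screen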;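 note: plate controls were A3A with DMSO for no effect and wells lacking A3A enzyme for full effect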
A3G deaminase – inhibitors of human APOBEC3G DNA deaminase | actives 0.28% (n = 330,000) | inhibition, % at 20 µM | recombinant A3G, ssDNA deamination FAM/TAMRA fluorescence;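 active = inhibition of at least 40% at 20 µM, with no more than 30% in the related APOBEC3A deaminase screen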;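 note: plate controls were DMSO wells with A3G for no effect and wells lacking A3G enzyme for full effect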
Target sequence (Q9HC16 whole entry, looked up): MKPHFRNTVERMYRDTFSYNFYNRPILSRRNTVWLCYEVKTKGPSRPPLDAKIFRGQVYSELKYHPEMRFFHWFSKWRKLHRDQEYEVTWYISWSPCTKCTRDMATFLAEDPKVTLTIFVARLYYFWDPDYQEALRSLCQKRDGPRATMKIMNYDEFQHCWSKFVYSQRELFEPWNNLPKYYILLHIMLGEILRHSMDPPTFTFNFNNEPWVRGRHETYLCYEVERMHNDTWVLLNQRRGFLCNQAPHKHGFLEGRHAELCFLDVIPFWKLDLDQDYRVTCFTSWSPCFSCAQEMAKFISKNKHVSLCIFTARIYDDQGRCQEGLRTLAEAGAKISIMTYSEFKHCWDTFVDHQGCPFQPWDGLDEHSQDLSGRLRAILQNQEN
PABP1 MLLE inh – inhibitors of microRNA-mediated deadenylation, human PABP1 MLLE binding; AID 588489; GST-MLLE / FITC-PAM2 fluorescence polarization; inhibition, % at 20 µM; actives 0.36% (n = 360,000); P11940; in the data active = inhibition above about 35%, passing the limit was not always enough;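 note: plate controls were DMSO wells with GST-MLLE for no effect and wells lacking GST-MLLE protein for full effect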
Active calls of the source: *; i = inactive; u = inconclusive; x = not tested or not shown; + = active, no number; ! = not active in a repeat. In the library only some 2.6% were active in any assay of this set; here they are far more common. Unless noted, the rule behind the calls is not given here.

SMILES	eIF4H inh	PHOSPHO1 inh	PABP polyA inh	A3A deaminase	A3G deaminase	PABP1 MLLE inh
Cc1ccc(/C=C2\SC(=S)N(CC3CCCO3)C2=O)o1 (centres undefined)	22	77*	i	11	18	-1
Cc1ccc(CN2C(=O)N/C(=C/c3ccc4c(c3)n(C)c(=O)n4C)C2=O)cc1	-12	-3	i	5	13	x
O=C1N=c2ccccc2=C1c1sc(Nc2cccc(O)c2)nc1O	59*	25	+	1	-4	-17
COc1ccc2[nH]c3c(=O)n(CCCCC(=O)NCCN4CCCC4)c(=S)[nH]c3c2c1	12	102*	i	-11	40	19
COc1cccc(-c2cccc(-c3nc(C(=O)NCc4ccc5c(c4)OCO5)cc4c3[C@H](CCO)N(S(=O)C(C)(C)C)C4)c2)c1 (some centres undefined)	x	x	x	x	x	-28
S=C(NCc1ccco1)Nc1cccc(Cl)c1	-9	3	i	3	1	-3
Cc1ccc(-c2nnc(-c3cc(C)on3)o2)cc1	2	61*	i	-1	-3	7
COCCNC(=O)c1cc(-c2ccc3c(c2)OCO3)on1	-6	69*	i	-2	-5	1
COc1ccc(OC)c(-n2c(-c3ccccc3)n[nH]c2=S)c1	-2	102*	i	-3	22	-9
c1coc(C2Nc3cccc4cccc(c34)N2)c1	110*	-3	+	40	54	x
CN(C(=O)COC(=O)c1ccccc1SCC(=O)NC1CCCCCCC1)C1CCS(=O)(=O)C1 (centres undefined)	-1	-2	i	-2	-4	20
O=C(NCC(=O)N1CCN(c2ccccc2O)CC1)c1ccc2c(c1)OCO2	x	x	x	-2	-7	-9
CCCCN(Cc1ccco1)S(=O)(=O)c1c[nH]c(C(=O)OC)c1	-9	27	i	2	1	9
CCN1CCc2c(C#N)c(N3CCOCC3)nc(NCCO)c2C1	41	-6	i	6	2	79*
Cc1nc2ccccn2c1/C(O)=C1\C(=O)C(=O)N(CCN(C)C)C1c1ccco1 (centres undefined)	9	-17	i	2	1	50*
CCCSc1nc(C)c(-c2csc(C(C#N)=C3CCCC3)n2)cc1C#N	59*	74*	+	35	33	-27
Cc1cc(=O)oc(C)c1C(=O)Nc1ccc2ncccc2c1	125*	-9	i	-3	-7	42
COc1ccccc1NS(=O)(=O)c1cccc(NC(=O)c2ccc3ccccc3n2)c1	-17	-12	i	1	0	-9
COC(=O)c1ccccc1NC(=O)c1ccc2nccnc2c1	54	-10	+	6	-8	-21
CCCC1C(c2ccc(OC)cc2)C(C#N)(C#N)C2(C#N)CC1(N)NC2=O (centres undefined)	58	13	+	0	4	0
COc1ccccc1C(=O)NCCC(=O)NCC(C)(C)N1CCOCC1	-7	33	i	-1	0	-4
CCn1c(N)c(C(=O)COC(=O)CCc2nc3ccccc3c(=O)[nH]2)c(=O)[nH]c1=O	x	x	x	5	-1	11
COc1ccc(CN(C(=O)COc2ccccc2)c2ccccc2C(=O)O)cc1	-8	-25	i	2	-1	11
CCN(C(=O)CSc1nnnn1-c1ccccc1)c1c(N)n(Cc2ccccc2)c(=O)[nH]c1=O	-4	0	i	4	-10	-2
CCN(C(=O)c1ccco1)c1nnc(-c2ccc(OC)cc2)s1	-3	-1	i	-2	-2	14
SMILES	eIF4H inh	PHOSPHO1 inh	PABP polyA inh	A3A deaminase	A3G deaminase	PABP1 MLLE inh
CCOC(=O)c1sc2nc(C3CC3)cc(-c3ccc(F)cc3)c2c1N	3	40	i	2	1	-2
C=C(C)c1cccc(C(C)(C)NC(=O)NCc2ccncc2)c1	6	66*	i	-1	-6	-20
Cn1ncc(C(N)=O)c1NC(=S)NC(=O)c1ccc(Br)o1	6	80*	i	-1	-1	33
CCc1nnc(NC(=O)CCC(=O)N2CCN(S(=O)(=O)c3ccc(OC)cc3)CC2)s1	-4	12	i	0	0	-2
CNC(=O)c1[nH]cnc1C(=O)N[C@@H](Cc1ccccc1)C(=O)OC(C)(C)C	93*	30	+	0	-4	5
COc1ccc(/C=C2/C(=O)N(CC3CCCO3)C(=S)N2C)c(OC)c1 (centres undefined)	-8	1	i	-4	-6	-11

Screening results: PubChem, Sanford-Burnham Center for Chemical Genomics
